Experimental data: PubChem BioAssay (NCI)
About 79,000 compounds went through this panel and 15% of them were active in at least one assay; those are over-represented in the sample as a whole. Activity calls are given as the source filed them. Cut-off read from the data, not from the text of the source: active = growth inhibition above about 70%; inactive = the rest.

Experiments:
[1] = NCI Yeast Anticancer Drug Screen. Data for the mec2-1 strain (AID 157); conditions: S. cerevisiae mec2-1 strain, active compounds read high
Method in brief: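 Using mec2-1 yeast: add compound, measure growth, express inhibition versus vehicle-treated cultures.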

[2] = NCI Yeast Anticancer Drug Screen. Data for the sgs1 mgt1 strain (AID 161);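 note: 0% = growth of cultures given vehicle only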; conditions: S. cerevisiae sgs1 mgt1 strain, active compounds read high
Method in brief: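 Yeast cells carrying a defined DNA-repair defect were exposed to test compounds. Growth inhibition was measured relative to vehicle-treated controls.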

[3] = NCI Yeast Anticancer Drug Screen. Data for the CLN2oe strain (AID 163);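 note: 0% = growth of vehicle-only control cultures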; conditions: S. cerevisiae CLN2oe strain, active compounds read high
Method in brief: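 Whole-cell yeast growth assay. A strain engineered for altered cell-cycle control received compound, and inhibition relative to vehicle-treated cultures was recorded.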

[4] = NCI Yeast Anticancer Drug Screen. Data for the cln2 rad14 strain (AID 165);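 note: 0% = growth equal to vehicle treated cultures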; conditions: S. cerevisiae cln2 rad14 strain, active compounds read high
Method in brief: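 Yeast strain cln2 rad14, bearing defects in cell cycle control and DNA repair, serves as the test system; values reflect growth inhibition compared with vehicle.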

[5] = NCI Yeast Anticancer Drug Screen. Data for the bub3 strain (AID 167); conditions: S. cerevisiae bub3 mutant strain, active compounds read high
Method in brief: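 Screening used yeast with an engineered genetic alteration affecting cell cycle control. Compound-exposed cultures were compared with vehicle cultures, and reduced growth was taken as inhibition.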

[6] = NCI Yeast Anticancer Drug Screen. Data for the wt2 strain (AID 169);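 note: 0% = growth of vehicle-treated yeast cultures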; conditions: S. cerevisiae wt2 strain growth inhibition, active compounds read high
Method in brief: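 Treated yeast vs. vehicle-treated yeast: growth inhibition determined.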

[7] = NCI Yeast Anticancer Drug Screen. Data for the mlh1 strain (AID 171);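 note: 0% = growth of vehicle-treated control cultures of the same strain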; conditions: S. cerevisiae mlh1 strain growth inhibition, active compounds read high
Method in brief: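 A yeast strain with a defined genetic lesion serves as the test organism. Cultures receive compound or vehicle, and growth is measured.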

[8] = NCI Yeast Anticancer Drug Screen. Data for the sgs1 strain (AID 173);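 note: 0% = growth of vehicle-only control cultures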; conditions: S. cerevisiae sgs1 mutant, active compounds read high
Method in brief: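 A genetically defined yeast mutant is incubated with the test compound, and its growth is compared to that of the same strain given vehicle.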

[9] = NCI Yeast Anticancer Drug Screen. Data for the mlh1 rad18 strain (AID 175); conditions: S. cerevisiae mlh1 rad18 strain growth inhibition, active compounds read high
Method in brief: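 Steps: expose repair-defective yeast to compound; measure growth; express inhibition against vehicle-treated controls.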

[10] = NCI Yeast Anticancer Drug Screen. Data for the rad18 strain (AID 177); conditions: S. cerevisiae rad18 mutant growth inhibition, active compounds read high
Method in brief: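 Measured value is growth inhibition of a yeast strain bearing a DNA repair alteration, referenced to vehicle-treated cells.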

[11] = NCI Yeast Anticancer Drug Screen. Data for the rad52 strain (AID 147);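 note: 0% = growth of vehicle-treated control cultures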; conditions: S. cerevisiae rad52 mutant growth inhibition, active compounds read high
Method in brief: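 Here a repair-compromised yeast strain receives each compound; its growth is then quantified and normalised to vehicle-only controls.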

[12] = NCI Yeast Anticancer Drug Screen. Data for the wt1 strain (AID 149);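 note: 0% = growth of vehicle-treated wt1 cultures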; conditions: S. cerevisiae wt1 strain (SPY 50644) growth inhibition, active compounds read high
Method in brief: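 Using yeast strain wt1, compound-induced growth inhibition was determined against vehicle-treated cultures.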

[13] = NCI Yeast Anticancer Drug Screen. Data for the rad50EPP+ strain (AID 151);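 note: 0% = growth of vehicle-treated control cultures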; conditions: S. cerevisiae rad50 mutant strain, active compounds read high
Method in brief: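 Read-out is yeast growth inhibition relative to vehicle; cells used were the rad50EPP+ strain.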

[14] = NCI Yeast Anticancer Drug Screen. Data for the mgt1 strain (AID 153); conditions: S. cerevisiae mgt1 mutant growth inhibition, active compounds read high
Method in brief: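 Measured: inhibition of mgt1 yeast growth by compound, normalized to vehicle-treated cultures.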

[15] = NCI Yeast Anticancer Drug Screen. Data for the rad50 strain (AID 155);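 note: 0% = growth of vehicle-only cultures of the same strain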; conditions: S. cerevisiae rad50 strain growth inhibition, active compounds read high
Method in brief: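 Relative growth inhibition (compound vs vehicle) was measured in yeast with a defined repair-gene alteration.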

[16] = NCI Yeast Anticancer Drug Screen. Data for the rad14 strain (AID 159);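 note: 0% = growth of vehicle-treated control cultures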; conditions: S. cerevisiae rad14 strain growth inhibition, active compounds read high
Method in brief: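 Screen for anticancer potential: a yeast strain altered in DNA damage repair is grown with compound, and reduced growth is quantified against vehicle controls.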

[17] = at 5.0 µM (retest, dose inferred, filed as 0.5)
[18] = at 50.0 µM (retest, dose inferred, filed as 5.0)

Measured: growth inhibition

Cc1ccc2nc(-c3cccc([N+](=O)[O-])c3)oc(=O)c2c1
inactive: [1]; [17] 39% | [1]; at 11.0 µM -62% | [1]; at 33.0 µM -53% | [1]; at 50.0 µM 11.8% | [1]; at 100.0 µM -70% | [2]; [17] -14% | [2]; [18] 33% | [2]; at 50.0 µM 27.6% | [3]; at 1.2 µM 15% | [3]; at 3.7 µM 22% | [3]; at 11.0 µM 20% | [3]; at 33.0 µM 9% | [3]; at 100.0 µM 8% | [4]; [17] 43% | [4]; [18] 59% | [4]; at 50.0 µM 13.2% | [5]; at 1.2 µM -23% | [5]; at 3.7 µM -23% | [5]; [17] 33% | [5]; at 11.0 µM -24% | [5]; at 33.0 µM -5% | [5]; at 50.0 µM 53.7% | [5]; at 100.0 µM -36% | [6]; at 1.2 µM -22% | [6]; at 3.7 µM -19% | [6]; at 11.0 µM -26% | [6]; at 33.0 µM -32% | [6]; at 100.0 µM -24% | [7]; at 1.2 µM -6% | [7]; at 3.7 µM -2% | [7]; at 11.0 µM -17% | [7]; at 33.0 µM -17% | [7]; at 100.0 µM -14% | [8]; at 1.2 µM -20% | [8]; at 3.7 µM -16% | [8]; at 11.0 µM -19% | [8]; at 33.0 µM -18% | [8]; at 100.0 µM -11% | [9]; [17] 34% | [9]; [18] 67% | [9]; at 50.0 µM 14.7% | [10]; at 1.2 µM -14% | [10]; at 3.7 µM -4% | [10]; at 11.0 µM -19% | [10]; at 33.0 µM -28% | [10]; at 100.0 µM -42%
active: [1]; [18] 75% | [5]; [18] 75%

CCCCCCCCCCCC1=NCCO1
active: [11]; at 100.0 µM 98% | [12]; at 100.0 µM 98% | [14]; at 100.0 µM 99% | [15]; at 100.0 µM 99% | [1]; at 100.0 µM 99% | [16]; at 100.0 µM 99% | [2]; at 50.0 µM 87.6% | [5]; at 100.0 µM 98% | [6]; at 100.0 µM 99% | [7]; at 100.0 µM 99% | [8]; at 100.0 µM 99% | [9]; [18] 71% | [10]; at 100.0 µM 98%
inactive: [11]; at 1.2 µM 3% | [11]; at 3.7 µM 3% | [11]; at 11.0 µM -1% | [11]; at 33.0 µM 18% | [12]; at 1.2 µM 1% | [12]; at 3.7 µM -1% | [12]; at 11.0 µM 2% | [12]; at 33.0 µM 15% | [13]; at 1.2 µM 4% | [13]; at 3.7 µM 5% | [13]; at 11.0 µM 16% | [13]; at 33.0 µM 27% | [13]; at 100.0 µM 53% | [14]; at 1.2 µM -5% | [14]; at 3.7 µM 3% | [14]; at 11.0 µM 0% | [14]; at 33.0 µM 27% | [15]; at 1.2 µM 9% | [15]; at 3.7 µM 18% | [15]; [17] -11% | [15]; at 11.0 µM 14% | [15]; at 33.0 µM 29% | [15]; [18] 8% | [15]; at 50.0 µM 25.1% | [1]; at 1.2 µM -6% | [1]; at 3.7 µM -4% | [1]; [17] -12% | [1]; at 11.0 µM -13% | [1]; at 33.0 µM 18% | [1]; [18] -21% | [1]; at 50.0 µM 46.3% | [16]; at 1.2 µM 3% | [16]; at 3.7 µM 9% | [16]; at 11.0 µM 15% | [16]; at 33.0 µM 50% | [2]; [17] -12% | [2]; [18] 47% | [4]; [17] -18% | [4]; [18] 36% | [4]; at 50.0 µM 21% | [5]; at 1.2 µM -19% | [5]; at 3.7 µM -27% | [5]; [17] -34% | [5]; at 11.0 µM -1% | [5]; at 33.0 µM 8% | [5]; [18] 31% | [5]; at 50.0 µM 24.5% | [6]; at 1.2 µM -1% | [6]; at 3.7 µM 0% | [6]; at 11.0 µM 2% | [6]; at 33.0 µM 61% | [7]; at 1.2 µM -5% | [7]; at 3.7 µM -3% | [7]; at 11.0 µM -10% | [7]; at 33.0 µM 16% | [8]; at 1.2 µM 1% | [8]; at 3.7 µM -1% | [8]; at 11.0 µM 6% | [8]; at 33.0 µM 63% | [9]; [17] -16% | [9]; at 50.0 µM 41% | [10]; at 1.2 µM 4% | [10]; at 3.7 µM 8% | [10]; at 11.0 µM 5% | [10]; at 33.0 µM 10%

O=C(CSC(=S)N1CCCCC1)Nc1nc2c(s1)CCCC2
inactive: [11]; at 1.2 µM 1% | [11]; at 3.7 µM 6% | [11]; at 11.0 µM 6% | [11]; at 33.0 µM 41% | [12]; at 1.2 µM -9% | [12]; at 3.7 µM -11% | [12]; at 11.0 µM -13% | [12]; at 33.0 µM 3% | [13]; at 1.2 µM 21% | [13]; at 3.7 µM 31% | [13]; at 11.0 µM 38% | [13]; at 33.0 µM 40% | [13]; at 100.0 µM 41% | [14]; at 1.2 µM -8% | [14]; at 3.7 µM -7% | [14]; at 11.0 µM -16% | [14]; at 33.0 µM 17% | [15]; at 1.2 µM -11% | [15]; at 3.7 µM -2% | [15]; [17] 31% | [15]; at 11.0 µM -16% | [15]; at 33.0 µM 26% | [15]; [18] 68% | [1]; at 1.2 µM 7% | [1]; at 3.7 µM -9% | [1]; [17] -4% | [1]; at 11.0 µM 1% | [1]; at 33.0 µM 1% | [1]; [18] 45% | [1]; at 50.0 µM 56.6% | [16]; at 1.2 µM -9% | [16]; at 3.7 µM -14% | [16]; at 11.0 µM -6% | [16]; at 33.0 µM 11% | [3]; at 1.2 µM 3% | [3]; at 3.7 µM -6% | [3]; at 11.0 µM -14% | [3]; at 33.0 µM 0% | [3]; at 100.0 µM 61% | [4]; [17] 11% | [5]; at 1.2 µM 5% | [5]; at 3.7 µM -8% | [5]; [17] 45% | [5]; at 11.0 µM -4% | [7]; at 1.2 µM 24% | [7]; at 3.7 µM 19% | [7]; at 11.0 µM 14% | [7]; at 33.0 µM 43% | [8]; at 1.2 µM 22% | [8]; at 3.7 µM 20% | [8]; at 11.0 µM 15% | [8]; at 33.0 µM 52% | [9]; [17] 16% | [9]; [18] 53% | [10]; at 1.2 µM 27% | [10]; at 3.7 µM 19% | [10]; at 11.0 µM 25% | [10]; at 33.0 µM 23%
active: [11]; at 100.0 µM 79% | [12]; at 100.0 µM 79% | [14]; at 100.0 µM 85% | [15]; at 50.0 µM 74.3% | [15]; at 100.0 µM 83% | [1]; at 100.0 µM 79% | [16]; at 100.0 µM 73% | [4]; [18] 70% | [4]; at 50.0 µM 72.2% | [5]; at 33.0 µM 80% | [5]; [18] 92% | [5]; at 50.0 µM 86.5% | [5]; at 100.0 µM 85% | [7]; at 100.0 µM 84% | [8]; at 100.0 µM 92% | [9]; at 50.0 µM 78.6% | [10]; at 100.0 µM 76%
